According to PubChem BioAssay (NCATS):
Records with an inconclusive call do not appear. A call without a number means that no potency is given here. Active and inactive are the calls of the source. Unless noted, calls come from the whole dose curve; as a rule, active = well fitted curve in the direction sought with a large enough effect; inconclusive = small, poorly fitted or top-dose-only effect, or another doubt; inactive = no such curve, though single readings can be large; an effect the other way counts as inactive or inconclusive.

Key:
[1] = target: Atrial natriuretic peptide receptor 2 (Homo sapiens) (UniProt P20594); assay: Natriuretic polypeptide receptor (hNpr2) antagonism - Pilot subtype selectivity assay (AID 1347050; calls by dose curve)
Sequence of Atrial natriuretic peptide receptor 2 (Homo sapiens) (P20594 whole entry, looked up): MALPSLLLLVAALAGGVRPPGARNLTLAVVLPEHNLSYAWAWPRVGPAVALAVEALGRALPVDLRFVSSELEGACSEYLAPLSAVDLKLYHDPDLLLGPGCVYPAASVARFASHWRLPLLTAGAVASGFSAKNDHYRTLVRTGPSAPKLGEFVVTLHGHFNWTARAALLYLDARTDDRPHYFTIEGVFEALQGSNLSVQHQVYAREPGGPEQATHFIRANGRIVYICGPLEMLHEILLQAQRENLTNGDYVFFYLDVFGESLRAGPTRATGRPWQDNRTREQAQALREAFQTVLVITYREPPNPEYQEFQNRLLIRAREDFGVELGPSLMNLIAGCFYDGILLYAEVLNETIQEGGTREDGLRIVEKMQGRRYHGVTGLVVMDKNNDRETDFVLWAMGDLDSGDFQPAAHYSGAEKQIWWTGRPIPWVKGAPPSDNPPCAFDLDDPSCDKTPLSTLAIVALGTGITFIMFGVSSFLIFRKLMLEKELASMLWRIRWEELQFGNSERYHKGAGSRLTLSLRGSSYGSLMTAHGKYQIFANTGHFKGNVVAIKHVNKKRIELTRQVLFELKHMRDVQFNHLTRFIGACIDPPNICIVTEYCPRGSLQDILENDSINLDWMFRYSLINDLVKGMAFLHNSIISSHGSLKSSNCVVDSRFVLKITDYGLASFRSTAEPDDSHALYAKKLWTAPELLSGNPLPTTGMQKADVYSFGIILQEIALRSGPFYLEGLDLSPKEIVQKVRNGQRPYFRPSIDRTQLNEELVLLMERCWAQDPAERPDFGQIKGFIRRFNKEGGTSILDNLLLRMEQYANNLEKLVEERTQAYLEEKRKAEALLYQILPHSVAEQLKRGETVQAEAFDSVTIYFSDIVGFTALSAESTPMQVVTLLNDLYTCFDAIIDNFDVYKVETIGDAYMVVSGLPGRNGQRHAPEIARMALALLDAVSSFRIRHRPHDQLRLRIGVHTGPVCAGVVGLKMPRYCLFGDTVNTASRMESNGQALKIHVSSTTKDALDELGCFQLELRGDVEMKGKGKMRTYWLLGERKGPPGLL
Procedure, shortened: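 HEK293 cells expressing hNpr2 and a GloSensor cGMP luciferase sensor, 1500/well, preloaded 2 h with 2% GloSensor reagent, compound 30 min, then 1 nM hNppC for 20 min. Antagonism from luminescence after versus baseline pre-read; LOPAC in 1:5 titrations.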

[2] = NS1 protein of Zika virus - qHTS assay to identify small molecule inhibitors in human HEK 293 cells (AID 1347053); note: series mostly up to about 46 µM; nearly all actives have a fitted effect of over 55% in size
Procedure, shortened: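 Following 20 h seeding, HEK 293 cells took compound, then 1 h later ZIKV MR766 (MOI = 0.5). Incubation ran 24 h at 37 C before TR-FRET detection of NS1; a drop in signal indicates inhibition.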

[3] = target: T1, Tyrosine-protein phosphatase non-receptor type substrate 1 (Homo sapiens) + Leukocyte surface antigen CD47 (Homo sapiens) (UniProt P78324+Q08722); assay: CD47-SIRPalpha protein protein interaction - Alpha assay qHTS validation (AID 1347059);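 note: bead proximity luminescence from CD47 binding SIRPalpha after compound preincubation with SIRPalpha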
T1 sequence (P78324 whole entry, looked up): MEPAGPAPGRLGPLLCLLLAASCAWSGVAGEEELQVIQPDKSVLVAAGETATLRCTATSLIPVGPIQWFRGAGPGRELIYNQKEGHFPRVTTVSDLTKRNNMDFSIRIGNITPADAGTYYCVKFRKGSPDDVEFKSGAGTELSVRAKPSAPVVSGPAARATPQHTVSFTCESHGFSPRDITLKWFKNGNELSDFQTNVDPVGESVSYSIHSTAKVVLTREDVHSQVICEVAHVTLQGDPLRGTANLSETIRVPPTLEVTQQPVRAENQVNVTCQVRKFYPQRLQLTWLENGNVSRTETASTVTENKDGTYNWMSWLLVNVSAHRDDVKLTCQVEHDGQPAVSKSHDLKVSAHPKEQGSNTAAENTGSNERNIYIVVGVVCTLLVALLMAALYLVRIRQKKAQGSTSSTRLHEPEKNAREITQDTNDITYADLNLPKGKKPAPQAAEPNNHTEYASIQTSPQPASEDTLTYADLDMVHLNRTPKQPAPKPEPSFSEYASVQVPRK
T1 sequence (Q08722 whole entry, looked up): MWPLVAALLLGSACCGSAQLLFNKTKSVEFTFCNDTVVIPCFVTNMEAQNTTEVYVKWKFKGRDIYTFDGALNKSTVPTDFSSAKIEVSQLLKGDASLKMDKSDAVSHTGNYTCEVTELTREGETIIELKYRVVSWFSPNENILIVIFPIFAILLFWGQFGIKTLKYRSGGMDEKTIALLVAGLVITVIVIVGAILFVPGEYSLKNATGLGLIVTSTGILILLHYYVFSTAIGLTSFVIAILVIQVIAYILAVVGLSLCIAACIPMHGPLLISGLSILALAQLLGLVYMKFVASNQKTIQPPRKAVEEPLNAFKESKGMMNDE
Procedure, shortened: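 Biotinylated Avi-tagged SIRPalpha (25 nM) preincubated 30 min with compound, then His-tagged CD47 (12.5 nM) added 30 min; AlphaScreen with Ni-NTA acceptor and streptavidin donor beads. PBS pH 7.4, 0.05% IGEPAL, room temperature; 7-point titrations.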

[4] = target: Parathyroid hormone/parathyroid hormone-related peptide receptor (Homo sapiens) (UniProt Q03431); assay: qHTS for PTHR1 Agonists: Optimization Screen against the NCGC LOPAC library (AID 1347079);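 note: GloSensor cAMP luminescence in HEK-293 GP2 cells expressing human PTHR1 with IBMX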
Sequence of Parathyroid hormone/parathyroid hormone-related peptide receptor (Homo sapiens) (Q03431 whole entry, looked up): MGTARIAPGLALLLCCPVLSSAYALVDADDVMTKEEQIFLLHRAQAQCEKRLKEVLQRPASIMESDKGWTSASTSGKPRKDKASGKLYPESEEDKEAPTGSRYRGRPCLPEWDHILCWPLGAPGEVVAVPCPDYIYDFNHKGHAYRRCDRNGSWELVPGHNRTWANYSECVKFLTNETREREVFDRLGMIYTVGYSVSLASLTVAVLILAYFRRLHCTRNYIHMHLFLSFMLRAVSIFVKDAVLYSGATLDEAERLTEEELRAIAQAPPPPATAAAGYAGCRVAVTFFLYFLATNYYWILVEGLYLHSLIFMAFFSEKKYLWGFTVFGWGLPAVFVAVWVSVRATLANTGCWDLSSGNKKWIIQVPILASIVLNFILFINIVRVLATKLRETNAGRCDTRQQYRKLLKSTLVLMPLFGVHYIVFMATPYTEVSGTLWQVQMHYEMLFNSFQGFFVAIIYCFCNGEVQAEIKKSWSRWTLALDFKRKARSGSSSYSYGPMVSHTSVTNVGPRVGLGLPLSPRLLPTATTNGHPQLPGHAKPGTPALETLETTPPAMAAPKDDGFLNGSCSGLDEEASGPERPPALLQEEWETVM
Procedure, shortened: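 Agonist readout: GloSensor cAMP luminescence, read after 15 min at room temperature. HEK-293-derived GP2 line carries PTHR1; compounds tested as a titration for 1 hr at 37C in presence of IBMX. M-PTH (1-15) served as control.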

[5] = qHTS of pediatric cancer cell lines to identify multiple opportunities for drug repurposing: Primary screen for TC32 cells (AID 1347089); note: nearly all actives have a fitted effect of over 60% in size
Procedure, shortened: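 Luminescent CellTiter-Glo read-out of metabolically active TC32 cells after 48 h compound exposure. Primary: MIPE 11-point, 0.78 nM–46 µM; NPC 8-point, 0.59 nM–46 µM. Confirmatory: 11-point dilutions.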

[6] = qHTS of pediatric cancer cell lines to identify multiple opportunities for drug repurposing: Primary screen for SJ-GBM2 cells (AID 1347091); note: potency is the fitted concentration of half-maximal effect
Procedure, shortened: (§1)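 Viability measured as metabolically active cells via CellTiter-Glo luminescence following 48 hours of compound exposure, 11-point dilutions in confirmatory testing. 500-1,000 cells/well plated 5 hours before dosing; controls were DMSO and 2.3 µM bortezomib.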

[7] = qHTS of pediatric cancer cell lines to identify multiple opportunities for drug repurposing: Primary screen for A673 cells (AID 1347092); note: nearly all actives have a fitted effect of over 45% in size
Procedure, shortened: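 A673 cells (500-1,000 cells/well in growth media) were pre-incubated 5 h at 37 degrees C, then exposed to compounds for 48 h. Viability was read as CellTiter-Glo luminescence; concentration-response curves came directly from the primary screen.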

[8] = qHTS of pediatric cancer cell lines to identify multiple opportunities for drug repurposing: Primary screen for DAOY cells (AID 1347090); note: series mostly up to about 46 µM; nearly all actives have a fitted effect of over 55% in size
Procedure, shortened: as §1

[9] = target: T1, Tyrosine-protein phosphatase non-receptor type substrate 1 (Homo sapiens) + Leukocyte surface antigen CD47 (Homo sapiens); assay: CD47-SIRPalpha protein protein interaction - HTRF assay qHTS validation (AID 1347058; active = well fitted curve in the direction sought with a large enough effect in the signal ratio, not every such curve was filed as active; the % refers to the signal ratio;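 note: recombinant soluble extracellular CD47 with His tag and biotinylated SIRPalpha domains; series mostly up to about 38 µM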)
Procedure, shortened: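 TR-FRET read (Ch1/Ch2 ratio) of soluble extracellular CD47 and Avi-biotinylated SIRPalpha domains in PBS pH 7.4 with 0.05% IGEPAL; 7-point compound titration. Sequential 30 min room-temperature steps; non-biotinylated SIRPalpha as control inhibitor.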

[10] = target: T1, Tyrosine-protein phosphatase non-receptor type substrate 1 (Homo sapiens) + Leukocyte surface antigen CD47 (Homo sapiens); assay: CD47-SIRPalpha protein protein interaction - LANCE assay qHTS validation (AID 1347057; active = well fitted curve in the direction sought with a large enough effect in the signal ratio, with a control signal flat, not every such curve was filed as active; the % refers to the signal ratio; note: series mostly up to about 38 µM)
Procedure, shortened: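 First, His-tagged CD47 and Eu-labelled anti-His antibody met the compound for 30 min; next, site-specifically biotinylated SIRPalpha was added for 30 min; finally streptavidin-APC was added before reading the TR-FRET ratio.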

Row | SMILES | Potency [1] | outcome [2] | Potency [3] | outcome [4] | Potency [5] | Potency [6] | Potency [7] | Potency [8] | outcome [9] | outcome [10]
1 | Brc1c(NC2=NCCN2)ccc2nccnc12 | inactive | inactive | inactive | inactive | inactive | inactive | inactive | – | – | –
2 | CCCCOCCOCCOCc1cc2c(cc1CCC)OCO2 | – | inactive | – | – | inactive | inactive | inactive | inactive | – | –
3 | COC(=O)C1=C(C)NC(C)=C(C(=O)OCCN(C)Cc2ccccc2)C1c1cccc([N+](=O)[O-])c1 (stereo unspecified) | – | inactive | – | inactive | inactive | – | – | – | – | –
4 | OC(CCN1CCCCC1)(c1ccccc1)C1CCCCC1 (stereo unspecified) | – | inactive | – | inactive | inactive | – | inactive | inactive | – | –
5 | CC(C)(C)NCC(O)c1cc(O)cc(O)c1 (stereo unspecified) | inactive | inactive | inactive | – | inactive | inactive | inactive | inactive | – | –
6 | OCCN1CCN(CC/C=C2/c3ccccc3Sc3ccc(C(F)(F)F)cc32)CC1 | inactive | – | inactive | inactive | – | 21.1 µM (active) | – | – | inactive | –
7 | COc1cc2c(cc1OC)-c1cc(=Nc3c(C)cc(C)cc3C)n(C)c(=O)n1CC2 | inactive | – | – | – | – | 16.8 µM (active) | – | – | – | –
8 | CN(C)CC/C=C1\c2ccccc2COc2ccccc21 | inactive | inactive | inactive | inactive | inactive | inactive | – | – | – | –
9 | CCN(CC)CCCN(c1ccccc1)C1Cc2ccccc2C1 | – | inactive | inactive | inactive | inactive | – | – | inactive | inactive | inactive
10 | Cc1ccc(=O)n(-c2ccccc2)c1 | inactive | inactive | inactive | inactive | inactive | inactive | inactive | – | inactive | –
11 | CN(C)CC[C@@H](c1ccc(Br)cc1)c1ccccn1 | inactive | inactive | – | inactive | inactive | inactive | inactive | inactive | – | –
12 | COC(=O)C1=C(C)NC(C)=C(C(=O)OC(C)(C)CN(C)CCC(c2ccccc2)c2ccccc2)C1c1cccc([N+](=O)[O-])c1 (stereo unspecified) | inactive | – | inactive | inactive | – | inactive | – | – | inactive | inactive
13 | Cc1nc2c([nH]1)c(=O)n(C)c(=O)n2Cc1ccco1 | inactive | inactive | inactive | inactive | inactive | inactive | inactive | – | inactive | –
